Drawing on PubChem BioAssay AID492952 (Southern Research Specialized Biocontainment Screening …, 2010), this text covers outcome for 79 compounds.

SMILES strings stand for the structures. The whole screen tested about 2,300 compounds, of which about 1,500 (65%) were called active. How the calls were made is not given here. So high a share suggests a set chosen from earlier hits. The list shows a part of the results. Entries that show only a call come without a potency. Potency and affinity values are given separately.

This test is described as follows: replicating M. tuberculosis growth inhibition, dose response, non-replicating M. tuberculosis project, H37Rv (AID 492952).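 Further: Mycobacterium tuberculosis grown in culture; growth inhibition read after a week of incubation.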 The note with it: series mostly up to 50 µM.
`CC1CC(C)CN(CCOCCSc2ccc(Cl)cc2)C1` (centres undefined): the result was inactive.
Next, `Clc1ccc(CN2C3=NCCCN3c3ccccc32)cc1`: “inactive”.
Next, `COc1ccc(C(=O)CCS(=O)(=O)c2ccc(C)cc2)cc1OC`: “inactive”.
For `O=C1CC(=O)CC(c2ccccc2)C1`, the compound was classed as inactive.
The value for `O=C(NCc1nnc(SC/C=C/c2ccccc2)o1)c1ccco1` was “inactive”; that for `CCN1CCC(=NNC(=O)c2ccco2)CC1` was “inactive”; that for `Cc1occc1C(=O)N/N=C/C(Br)=C\c1ccccc1` was “inactive”.
In the case of `O=C(Nc1nnc(COc2ccc(Cl)cc2)s1)c1ccco1`, the compound was called inactive.
Next, `CC1=NN(C(=O)CCCc2ccccc2)C(O)(C(F)(F)F)C1` (centres undefined): “inactive”.
The value for `Cc1cc(C)cc(OC(=O)c2cccnc2)c1` was “inactive”; that for `Cc1n[nH]c(C)c1CCNC(=O)C1CCC(=O)N(Cc2ccccc2F)C1` (centres undefined) was “inactive”; that for `COc1ccc2c3c(cccc13)OCC2=O` was “inactive”.
With `O=C1/C(=C/c2cccs2)COc2ccccc21`, the call was inactive.
The value for `S=C1NC2(CCCC2)N=C1c1ccccc1` was “inactive”; that for `CCOc1ccc(C(=O)N/N=C(/C)C2C(=O)c3ccccc3C2=O)cc1` was “inactive”; that for `CCOC(=O)Nc1cccc(OCC(=O)Nc2ccc(OC)cc2OC)c1` was “inactive”.
Consider `NC(=O)COc1ccc2cc(-c3ccc(F)cc3)c(=O)oc2c1`, for which the compound was called inactive.
The value for `CCOc1c(OC(C)=O)ccc(/C=C2\N=C(SCC)SC2=O)c1[N+](=O)[O-]` was “inactive”.
For the compound `COc1ccc(-c2nnc(SCC(C)C)o2)cc1`, the call was inactive.
Turning to `Cc1ccc(CSc2nnc(-c3cccnc3)o2)cc1`, the result was inactive.
Next, `O=[N+]([O-])c1ccc(CSc2nnc(-c3cccnc3)o2)cc1`: “inactive”; `Brc1ccc(CSc2nnc(-c3ccco3)o2)cc1`: “inactive”; `O=C1CC(N2CCC(C(=O)N3CCCCC3)CC2)C(=O)N1` (centres undefined): “inactive”.
The value for `C#CCSc1nnc(-c2ccc(O)cc2)o1` was “inactive”; that for `CC(C)c1ccc(OCC(=O)NCc2ccccc2)cc1` was “inactive”.
Next, `Cc1cc(Br)ccc1OCCCCN1CCCCC1`: “inactive”; `O=C(NCc1ccc(F)cc1)c1cnccn1`: “inactive”; `COc1ccc(Cc2nnc(-c3ccccc3)o2)cc1`: “inactive”.
On to `O=C(c1ccc(-c2ccc([N+](=O)[O-])cc2)o1)N1CCN(S(=O)(=O)c2cccs2)CC1`, for which the result was inactive.
Next, `Cc1ccc2[nH]c3c(c2c1)CCCC3NCCO` (centres undefined): “inactive”; `COCCCn1c(=NC(=O)c2ccccc2)c(C#N)cc2c(=O)n3cccc(C)c3nc21`: “inactive”.
Next, `Cc1cc(Cl)ccc1NNC(=O)c1c(C)noc1C`: “inactive”.
Turning to `CCOC(=O)c1ccsc1NC(=O)CCS(=O)(=O)c1ccccc1`, the compound was called inactive.
The value for `CCOC(=O)c1sc(NC(=O)CCN2CCOCC2)c(C(=O)OCC)c1C` was “inactive”.
Next, `Nc1ccc(Nc2ccccc2)cc1`: “inactive”.
`CC1(C)CC(=O)C=C(Nc2ccccc2N)C1`: the compound was called inactive.
On to `Cc1ccc(Sc2ncccc2N)cc1`, for which the outcome was inactive.
The value for `CN(C)/C=C1/C(=O)N(c2ccc([N+](=O)[O-])cc2)N=C1c1ccccc1` was “inactive”; that for `Cc1cc2cc(CNC(=O)C3CCCC3)ccc2n1C` was “inactive”.
The value for `CC1(C)Oc2ccc(NC(=O)C3COc4ccccc4O3)cc2O1` (centres undefined) was “inactive”; that for `S=C(Nc1ccc2c(c1)OCO2)Nc1ccc2c(c1)OCO2` was “inactive”.
Next, `O=C(c1ccccc1)n1c(=O)c(F)cn(COCCBr)c1=O`: “inactive”; `O=C(CCc1ccccc1F)N1CCN(c2ccccc2)CC1`: “inactive”.
In the case of `COc1ccc([N+](=O)[O-])c(S(=O)(=O)c2ccc(Cl)cc2)n1`, the result was inactive.
The value for `CCOC(=O)N1CCC(NS(=O)(=O)c2cc3c(cc2Cl)NC(=O)CO3)CC1` was “inactive”; that for `O=C(Nc1ncc2c(n1)-c1ccccc1OC2)c1ccc(F)cc1` was “inactive”; that for `O=C(Cc1ccccc1)Nc1ccc(C(=O)NCC2COc3ccccc3O2)cc1` (centres undefined) was “inactive”.
With `O=C(Nc1sc2c(c1C(=O)O)CCCC2)c1ccc(F)cc1`, the outcome was inactive.
The value for `O=C(CCc1ccccc1)N/N=C/c1cc(Br)ccc1O` was “inactive”; that for `COc1ccc(N/N=C/c2c(C(=O)O)ccc3ccccc23)cc1` was “inactive”; that for `O=C(Nc1nccs1)c1ccc(Br)cc1` was “inactive”.
Next, `CC(C)c1nnc(NC(=O)c2sc3ccccc3c2Cl)s1`: “inactive”.
The value for `C=C1Cn2c(nnc2-c2ccc(Cl)cc2)S1` was “inactive”; that for `COc1ccc(N=N/C(=C\O)C(=O)c2ccco2)cc1` was “inactive”.
For the compound `Clc1ccc(Cc2nnc(-c3cccs3)o2)cc1`, the outcome was inactive.
The value for `COCc1[nH]nc2c1C(c1sccc1C)C(C#N)=C(N)O2` (centres undefined) was “inactive”; that for `O=C(COC(=O)c1cc2ccccc2oc1=O)Nc1ccc(F)cc1F` was “inactive”; that for `O=C(NCc1ccccc1)c1cc2ccccc2oc1=O` was “inactive”.
The value for `Cc1cccc(NC(=O)COC(=O)c2cc3ccccc3oc2=O)c1` was “inactive”; that for `Cc1cccc(NC(=O)c2cc3ccccc3oc2=O)c1` was “inactive”.
Take `NNC(=O)CNC(=O)C12CC3CC(CC(C3)C1)C2`: the compound was classed as inactive.
`COc1ccc(OC(=O)C(C)N2C(=O)c3ccccc3C2=O)cc1` (centres undefined): the compound was called inactive.
The value for `COc1ccc2c(c1)C(=C(C#N)C#N)C(=O)N2CCc1ccccc1` was “inactive”.
The value for `CCN1/C(=C(\O)c2ccccc2)C(=O)c2ccccc2S1(=O)=O` was “inactive”; that for `Cc1cccc2nc(CSc3nc4cc([N+](=O)[O-])ccc4s3)cn12` was “inactive”.
Turning to `CC(C)CN1C(=O)CC(Sc2ccccc2C(=O)O)C1=O` (centres undefined), the result was inactive.
Next, `COc1cc(CNC2CCCC2)cc(Cl)c1OCc1ccc(F)cc1`: “inactive”.
As to `COc1ccc(CCCC(=O)NCc2ccccc2)cc1C`, the call was inactive.
The value for `NC(=O)C1(N2CCCCC2)CCN(C2CC(=O)N(CCc3ccccc3)C2=O)CC1` (centres undefined) was “inactive”.
Next, `O=C(NCc1ccco1)c1nc2ccccc2s1`: “inactive”.
Next, `CC(C)(C)CC(=O)NC(=S)NCc1ccco1`: “inactive”.
`CCCCCCOc1ccc(C(=O)O)cc1C#N`: the call was inactive.
Next, `COc1ccc(S(=O)(=O)N(C(C)=O)c2ccc(OC(C)=O)c3ccccc23)cc1[N+](=O)[O-]`: “inactive”.
Next, `Cc1nc2scc(-c3ccccc3)c2c(=O)o1`: “inactive”; `CCOC(=O)c1ccc(NC(=O)NS(=O)(=O)c2ccc(C)cc2)cc1`: “inactive”.
Next, `CCOC(=O)c1ccc(NC(=O)CCSCCc2ccccn2)cc1`: “inactive”; `Cc1ccc(CCC(=O)Nc2ccc([N+](=O)[O-])cc2)o1`: “inactive”.
Regarding `O=C(NNc1ccc([N+](=O)[O-])cc1)C1CC2CCCC(C1)C2=O` (centres undefined), the result was inactive.
Next, `CC(NC(=O)c1cccc(F)c1)C1CC2CCC1C2` (centres undefined): “inactive”.
